Shown is part of a subset that was picked to be rich in hits.
Tg IFNy HTS: inhibitors of Toxoplasma gondii growth with IFN-gamma; Toxoplasma gondii growth in IFN-gamma-treated host cells; stronger effect = lower value; activity change, negative = inhibition, % (test concentration not listed); 69,000 compounds, 3.8% hits; AID 1259416; in the data active means activity change below about -70%, passing the limit was not always enough;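 further: host cells are HeLa cells infected with Toxoplasma gondii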
A number is an active result; . = inactive.

SMILES	Tg IFNy HTS
CCOC(=O)C1CCC(CNC(=O)N2CCC3(CC2)c2cccn2-c2ccc(C)cc2N3CC)CC1 (stereo not drawn)	.
Cc1ccc(C)c(N2CCN(C(=O)c3ccc(-n4nc(C(F)(F)F)c5c4CCCC5)cc3)CC2)c1	.
Cc1nnc(-c2c(C)[nH]c(C)c2S(=O)(=O)N2CCC(N3CCCCC3)CC2)o1	.
COc1ccccc1-c1nc(Cc2noc(-c3ccccc3F)n2)c(C)o1	-78.8
CCOc1ccc(NC(=O)CSc2nnns2)cc1	.
O=S(=O)(c1ccc(F)cc1)N1CCc2nc(-c3ccccc3)sc2C1	.
COc1cccc(-c2nc3c(s2)CN(S(=O)(=O)c2ccc(C(C)C)cc2)CC3)c1	.
COc1ccc(-c2nc(Cc3noc(Cc4cccc(OC)c4)n3)c(C)o2)cc1	.
Cc1nc2cc(-c3ccccc3)sc2c(=O)n1N	-107.1
Cc1cc(CN2CC3C[C@@H](O)CN3C[C@@H]2C)c(C)n1-c1ccc2c(c1)OCO2 (stereo partly drawn)	.
S=C(CCC(=S)Nc1ccc(Cl)cc1)Nc1ccc(Cl)cc1	.
O=C(O)CC(NCc1ccco1)C(=O)Nc1ccccc1 (stereo not drawn)	.
c1ccc(CNc2nc(NCc3ccccc3)c3ccccc3n2)cc1	-107.9
C/C=C/c1ccc([C@H]2[C@@H](CO)N3CCCCN(S(=O)(=O)c4ccc(OC)cc4)C[C@@H]23)cc1	.
Cc1ccc(-c2nnc(-c3nc(Nc4ccc(F)cc4)c4ccccc4n3)o2)cc1	.
Cc1ccc(Cc2c(C)[nH]n(-c3nc4ccccc4[nH]3)c2=O)cc1	-98.5
COc1ccc(C2(C(=O)N3CCCC(O)(CO)C3)CC2)cc1 (stereo not drawn)	.
NCC(=O)Nc1ccc(-c2cccc(C(F)(F)F)c2)cc1F	.
COc1ccc(S(=O)(=O)N2CCc3nc(-c4ccc(C)cc4)sc3C2)cc1	.
COc1ccc(NS(=O)(=O)c2cc3c4c(c2)CCN4C(=O)CC3)cc1	.
CC(c1cccnc1)N(C)C(=O)c1ccc(Oc2ccccc2)o1 (stereo not drawn)	.
Cc1ccc(SC(=O)c2csnn2)cc1	-102
CN1CCN(Cc2ccccc2NC(=O)c2ccnn2C(F)F)CC1	.
O=C(c1ccn[nH]1)N1CCCC2(CC(Oc3cccnc3)CO2)C1 (stereo not drawn)	-95
CC(C)(C)NCC(O)COc1ccccc1C(=O)CCc1ccccc1 (stereo not drawn)	.
SMILES	Tg IFNy HTS
CNC(=S)N(Cc1cccnc1)Cc1cccs1	.
O=C(c1ccccc1F)N1CCC2(CC1)Nc1cc(F)ccc1-n1cccc12	.
CCNc1ccnc(-c2cccc3[nH]ccc23)n1	.
Cc1ccc(CN2CCC3(CC2)c2ncc(-c4ccccc4)n2CCN3C)o1	.
COc1ccc2nc(NC(=O)CC3(CC(=O)O)CCCCC3)sc2n1	.
CO[C@H]1CN(C)C(=O)c2cc(NS(=O)(=O)c3cccc(Cl)c3)ccc2OC[C@@H](C)NC[C@H]1C	.
CSc1cc(-c2ccc(Cl)cc2)[nH]c(=O)c1C#N	.
COc1ccc(S(=O)(=O)N(C)C[C@H]2OCCCC[C@H](C)Oc3ccc(NC(=O)Cc4ccccc4)cc3C(=O)N([C@@H](C)CO)C[C@@H]2C)cc1	-107.9
CCN1c2cc(C)ccc2-n2cccc2C12CCN(C(=O)NC(C)C)CC2	.
CCN(CC)c1ncnc2c1cnn2CC(=O)NCc1ccc(C)o1	.
Cc1cccc(NC(=O)C(=O)NCCc2csc(-c3ccc(Cl)cc3)n2)c1	.
Cc1ccc(S(=O)(=O)Nc2cncc(C(=O)Nc3ccc(C)cc3Cl)c2)c(C)c1	.
O=C1CCCc2c1[nH]c1ccc(-c3ccccc3CO)cc21	-75
Cc1ccc2cccc(OCCNC3CCN(C(=O)C(C)C)CC3)c2n1	.
CCCNC(=O)N(C)C[C@@H]1Oc2cc(C#C[C@@H](C)O)ccc2S(=O)(=O)N([C@H](C)CO)C[C@@H]1C	.
COC(=O)c1sccc1OS(=O)(=O)c1cn(C)cn1	.
Cc1cccc(-c2ocnc2C(=O)N2CCN(c3nc4ccccc4s3)CC2)c1	.
Cc1c(C)c(C)c(S(=O)(=O)Nc2cc(-c3ccccc3)nn2CCC#N)c(C)c1C	-88
COC(=O)C[C@H]1CC[C@@H]2[C@@H](COc3ccc(NC(=O)c4ccc(C(F)(F)F)cc4)cc3C(=O)N2C)O1	.
COc1ccc(Cn2cc(C(=O)N(C)Cc3ccnc4ccccc34)nn2)cc1	.
c1ccc(-c2nnnn2-c2ccccn2)cc1	.
COc1cccc(CNC2=NCCNC23CCN(S(=O)(=O)c2cc(C)c(C)cc2C)CC3)c1	.
COc1ccc(-c2cc(C(=O)O)nc(=O)n2C)cc1	.
Cc1ccc(CN(CCN(C)C)C(=O)c2ccc(C)c(C)c2)s1	.
Cc1cccc2[nH]c(COCC(=O)N3CCC4(CCCNC4)C3)nc12 (stereo not drawn)	.
SMILES	Tg IFNy HTS
Cc1cccc(-c2nnc(-c3nc(NCc4ccc(F)cc4)c4ccccc4n3)o2)c1	.
O=C(C[C@H]1CC[C@@H]2[C@H](COC[C@H](O)CN2Cc2nccs2)O1)NCc1ccccc1Cl	.
CSc1nsc(SCC(=O)Nc2ccc(C)cc2)n1	.
C[C@H]1[C@H](OC(=O)CCC(=O)O)O[C@@H]2O[C@@]3(C)CC[C@H]4[C@H](C)CC[C@@H]1[C@@]24OO3	-79.9
COc1cc(OC)c(NC(=O)C2=C(C)C(=O)OC23CCN(C(C)C)CC3)cc1Cl	.
CO[C@H](CN(C)S(=O)(=O)c1ccc(C)cc1)[C@@H](C)CN(C(=O)Nc1ccccc1F)[C@@H](C)CO	.
CO[C@@H]1CN(C)C(=O)c2cc(NS(=O)(=O)c3cn(C)cn3)ccc2OC[C@@H](C)NC[C@@H]1C	.
Cc1nc(CCNc2nc(-c3cccnc3)nc3c2CCNC3)sc1C	.
COc1ccc2nc(SCc3ncc(C)c(OC)c3C)[nH]c2c1	.
CN(C)c1nc2c(cc1C(=O)O)CCN(S(=O)(=O)C1CC1)CC2	.
Cc1cccc(CNC2CCC3(CCC(=O)N3)CC2)n1 (stereo not drawn)	.
Nc1nc(Cl)nc2c1ncn2C1OC(CO)C(O)C1F (stereo not drawn)	-78
Cc1ccc(CN(Cc2cccnc2)Cc2cccs2)o1	.
COc1ccc(C(=O)O/N=C2/C(=O)N(C)c3ccccc32)cc1	-100.2
COc1cc2ncc(-c3ccccc3)nc2cc1OC	-85
Cc1cnn(Cc2nc(-c3ccc(NC(=O)COc4ccccc4)cc3)oc2C)c1	.
CCOC(=O)c1ccc2nc(NC(=O)c3ccc4ccccc4n3)sc2c1	.
COc1ccc2c3c(n(C)c2c1)[C@@H](CO)N(C(=O)NC(C)C)CC31CCN(CC2CCOCC2)CC1	.
O=C(NCc1ccccc1)c1c(O)c2cccnc2[nH]c1=O	.
C=CCC(C)(C)CN1CCN(C)C2(CCN(C(=O)N(CC)CC)CC2)C1	.
Cc1noc(C)c1C(=O)NCc1ccc2c(c1)OCO2	.
COCC1CC2(CCN(C(=O)Cc3ccc(OC)cc3)CC2)CO1 (stereo not drawn)	.
Cc1ccc(S(=O)(=O)Nc2ccc3c(c2)C(=O)N([C@H](C)CO)C[C@H](C)[C@H](CN(C)S(=O)(=O)c2cccs2)OCCCC[C@@H](C)O3)cc1	.
COc1cccc(Cl)c1-c1cccc(-n2cnnc2)c1	.
COc1ccc(-c2noc(CC(=O)NCc3ccccc3)c2-c2ccc(OC)cc2)cc1	.
CC(=O)Nc1ccc(NC(=O)CN2C(=O)CCc3cc(S(=O)(=O)N4CCC(C)CC4)ccc32)cc1	.
Cc1nc(-c2ccc(Cl)cc2)sc1CCNC(=O)c1ccc(F)cc1	.
COc1ccc(S(=O)(=O)N2CCc3nc(-c4ccc(OC)c(OC)c4)sc3C2)cc1	.
COc1ccc(CNC(=O)Cn2ncc3c(N4CCCCC4)ncnc32)cc1	-102
Cc1oc(-c2ccc(C(=O)NCc3cccc(F)c3)cc2)nc1CN1CCc2ccccc21	.
